From PubChem BioAssay
Autofluor 339: intrinsic fluorescence of library compounds, ex339/em460 – biochemical, MLSMR library, data from DPM-DC assay, artefact control, profiling panel; fluorescence fold increase at 10 µM; compound autofluorescence, ex339/em460 nm, NADH buffer; stronger effect = higher value; 1 = no-compound wells, NADH background; 5.5% of 65,000 active;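 active = at 10 µM, mean starting fluorescence two-fold or more over control wells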;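 also: signal is the first read of a kinetic run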
Abs 340nm: absorbance at 340 nm; AID 708; 65,000 tested, under 10 active; fold change at 10 µM; compound absorbance at 340 nm, fold over control;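 active = at 10 µM dose, initial 340 nm absorbance at least 2 fold that of control wells; inactive = change under 2 fold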;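 also: initial absorbance extrapolated from kinetic A340 decline of NADH oxidation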
PMK inhibit: inhibitors of Streptococcus pneumoniae phosphomevalonate kinase. purified PMK, PK/LDH-coupled NADH absorbance 340 nm. inhibition, % at 10 µM. 0.49% of 65,000 active;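 active = top-ranked compounds by inhibition in the single 10 µM screen, taking a fixed number of the strongest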;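 also: 0% = full reaction with DMSO carrier and 100% = background rate without enzyme reaction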
Spn DPM-DC inh: inhibitors of Streptococcus pneumoniae diphosphomevalonate decarboxylase; purified DPM-DC, PK/LDH coupled NADH fluorescence; calls only at 10 µM; 0.49% of 65,000 active; AID 556;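 active = the 320 compounds with the highest percent inhibition in the single-dose primary screen, excluding strongly autofluorescent ones, cut at about 32% in these data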;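 also: kinetic rate of NADH fluorescence loss reporting ADP formed by the decarboxylase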
NADH enzymes: blocks coupling enzymes of NAD/NADH assays | coupled PK/LDH NADH assays, four targets | IC50, µM (highest dose often 10 µM), inactives show at the highest dose inhibition | 0.02% of 65,000 active;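 active = single-dose screening hits from any of four coupled enzyme assays that gave an IC50 when retested across doses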;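 also: the DPM-DC format reads NADH fluorescence rather than 340 nm absorbance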
Spn MK inh: S. pneumoniae mevalonate kinase inhibition. purified MK, PK/LDH-coupled NADH absorbance 340 nm. inhibition, % at 10 µM. 0.48% of 65,000 active;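 active = ranked among the strongest by inhibition in the single 10 µM screen, a fixed top-ranked set picked for dose follow-up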
* = called active by the depositor; i = inactive; nt = no result shown; + = active, no number; [ ] = another dose, or the depositor's remark. The list is not random: actives were taken first. Their share in the collection is about 6.5%.

SMILES	Autofluor 339	Abs 340nm	PMK inhibit	Spn DPM-DC inh	NADH enzymes	Spn MK inh
O=C(CCN1CCc2ccccc2C1)Nc1ccc(F)cc1	1.11	1.03	6.0	i	6.0%	12.0
CCCCCCNC(=O)Cc1c(O)c2ccccc2[nH]c1=O	1.04	0.98	1.0	i	11.0%	10.0
c1ccc2c(c1)[nH]c1c(N3CCSCC3)ncnc12	0.21	0.91	14.0	nt	10.0%	5.0
COc1ccc(N(CC(=O)Nc2cc(OC)ccc2OC)S(C)(=O)=O)cc1	1.15	1.03	0.0	i	17.0%	51.0*
CCn1cc(C2Nc3ccccc3C(=O)N2O)c(C)n1 (stereo not drawn)	1.21	1	12.0	i	3.0%	7.0
O=C(C1CCN(S(=O)(=O)N2CCC3(CC2)OCCO3)CC1)N1CCc2ccccc2C1	1.05	1.06	19.0	i	7.0%	1.0
CCOc1ccc(-c2nnc(-c3cccs3)o2)cc1OCC	3.7*	1.1	14.0	nt	12.0%	9.0
CCOCCCn1cnc2c(c1=O)c1nc3ccccc3nc1n2-c1ccc(C)cc1	1.2	1.1	12.0	i	9.0%	14.0
COC(=O)c1ccc(Cl)c(NS(=O)(=O)c2ccc3c(c2)OCCO3)c1	1.27	1.03	0.0	i	8.0%	8.0
COc1cc2c(cc1OC)-c1cc(OCCN3CCOCC3)nc(=O)n1CC2	3.86*	1.12	1.0	nt	7.0%	12.0
COc1ccc(-c2nnc(Nc3nc4c(OC)cccc4s3)o2)c(OC)c1	2.33*	1.22	18.0	+	23.0%	2.0
CC(=O)c1cc2c(O)c(O)ccc2o1	1.17	1.11	3.0	i	3.0%	7.0
O=S(=O)(NC1CCN(Cc2ccccc2)CC1)c1cccc2cccnc12	1.04	0.98	18.0	i	8.0%	6.0
COc1ccccc1-c1nc(C#N)c(N2CCN(C(c3ccccc3)c3ccccc3)CC2)o1	3.85*	1.06	12.0	nt	14.0%	15.0
CNC(=O)c1cc2c(=O)n3cccc(C)c3nc2n1C	5.01*	1.1	10.0	nt	8.0%	6.0
C=CCn1c(COc2ccc(F)cc2)nnc1SCC(=O)NC(=O)NCc1ccco1	1.06	1	13.0	i	4.0%	0.0
COc1ccc(-c2nn(C)c3sc(C(=O)NCc4ccco4)cc23)cc1OC	3.1*	1.04	12.0	i	8.0%	6.0
CCOC(=O)c1cc(-c2ccco2)nc2c1c(C)nn2CCC#N	2.43*	1.04	12.0	nt	2.0%	2.0
CN(C)CCCN1C(=O)C(=O)/C(=C(/O)c2ccc(S(=O)(=O)N(C)C)cc2)C1c1ccncc1 (stereo not drawn)	1.03	1.06	0.0	i	2.0%	4.0
O=C(O)CCSc1ccc2ccccc2n1	1.07	1.05	7.0	i	4.0%	6.0
CCc1ccc(N(CC(=O)NC2CCCCC2)S(=O)(=O)c2c(C)noc2C)cc1	1.1	1.02	0.0	i	2.0%	6.0
CC(C)(C)C(=O)c1no[n+]([O-])c1/C(=N/O)C(C)(C)C	1.08	0.99	14.0	i	7.0%	6.0
COc1ccc(C(=O)Cn2c(=O)c(CCC(=O)O)nn3c4ccccc4nc23)cc1OC	2.83*	1.08	11.0	i	17.0%	11.0
COc1nc(-c2ccccc2)ccc1-c1noc(-c2cccs2)n1	2.24*	1.14	4.0	i	1.0%	0.0
O=C(Nc1ccc(-c2nc3ccccc3o2)cc1)C1CCCO1 (stereo not drawn)	2.08*	1.12	0.0	i	6.0%	7.0
SMILES	Autofluor 339	Abs 340nm	PMK inhibit	Spn DPM-DC inh	NADH enzymes	Spn MK inh
Cc1cc(SCC(=O)N2CCC(c3noc4ccc(F)cc34)CC2)nc2ccccc12	1.16	1.07	3.0	i	1.0%	0.0
CCOC(=O)c1[nH]c2ccc(OC)cc2c1NC(=O)CCN1CCc2ccccc2C1	2.26*	1.08	4.0	nt	5.0%	6.0
O=C(CN1c2cccc3cccc(c23)S1(=O)=O)N1CCOCC1	2.77*	0.99	3.0	+[fluoresces]	1.0%	8.0
Cc1cccc(C2CC(c3ccc(Br)cc3)Nc3nc(N)nn32)c1 (stereo not drawn)	1.05	0.99	1.0	i	2.0%	12.0
CC1=C(C(=O)OCc2ccccc2)C(c2ccco2)C2=C(CC(C)(C)CC2=O)N1 (stereo not drawn)	1.49	1.07	10.0	i	8.0%	1.0
CCOC(=O)Cc1csc(NC(=O)c2ccc(Br)s2)n1	1.08	1.08	6.0	i	7.0%	8.0
Cc1ccc(Cn2c(=S)[nH]c3ccc(N4CCOCC4)cc3c2=O)o1	2.75*	1.04	14.0	i	13.0%	7.0
COc1cc2c(N3CCOCC3)cc(O)c(CC(=O)Nc3ccccc3)c2cc1OC	3.12*	1	10.0	nt	4.0%	5.0
CCN(CC)c1ccc(/C=N/n2nnnc2N)c(O)c1	1.71	1.03	0.0	i	6.0%	13.0
CCOC(=O)N1CCN(C(=O)c2cc(-c3ccc(OCC)cc3)nc3ccccc23)CC1	5.22*	1.07	11.0	nt	6.0%	0.0
C=CCn1cc(C(=O)NCC2CCCO2)c(=O)c2cc(S(=O)(=O)N3CCCCCC3)ccc21 (stereo not drawn)	1.1	1.03	8.0	i	5.0%	6.0
C=CCNC(=O)C(C#N)c1nc2ccccc2nc1N1CCCCCC1 (stereo not drawn)	2.27*	1.03	0.0	nt	0.0%	0.0
Cc1sc2nc3c4ccccc4c(NCc4ccco4)nn3c(=O)c2c1C	4.74*	1.07	3.0	nt	3.0%	2.0
COC(=O)CCn1nnc(-c2ccc(C(C)C)cc2)n1	2.95*	1	8.0	i	7.0%	1.0
CS(=O)(=O)N1CCCC(C(=O)NCc2cccs2)C1 (stereo not drawn)	1.05	1.02	25.0*	i	8.0%	0.0
Cc1ccc2nc(-c3ccc(NC(=O)CN4CCN(C(=O)c5ccco5)CC4)cc3)sc2c1	2.16*	1.1	0.0	nt	3.0%	5.0
COC(=O)CCn1nnc(-c2cccs2)n1	1.05	0.97	0.0	i	1.0%	3.0
O=C(O)C1CCC(CNCc2cccnc2)CC1 (stereo not drawn)	0.99	1.01	11.0	i	5.0%	4.0
COc1ccc(C(=O)NCc2cn3c(C)csc3n2)cc1OC	1.12	1	4.0	+	36.0%	3.0
COc1ccc(CCN(Cc2cc3cc4c(cc3[nH]c2=O)OCO4)C(C)=O)cc1OC	2.66*	1.08	13.0	i	16.0%	10.0
CCOC(=O)c1c(C)oc2ccc(O)c(CN3CCCCC3)c12	1.06	0.99	11.0	i	5.0%	3.0
CS(=O)(=O)N(CC(=O)N1CCN(c2cccc(Cl)c2)CC1)c1cccc(F)c1	1.06	0.98	0.0	i	1.0%	2.0
COc1nc(N(C)C)nc(-n2nnc(C(C)=O)c2C)n1	1.09	1.03	8.0	i	3.0%	0.0
O=C(c1cc2nc(-c3ccccc3)cc(-c3ccccc3)n2n1)N1CCN(C(=O)c2ccco2)CC1	3.67*	1.05	8.0	nt	9.0%	9.0
CCOC(=O)CSc1n[nH]c(-c2ccco2)n1	1.07	1.04	13.0	i	6.0%	6.0
